PTHR1 agonist – activates the human parathyroid hormone receptor PTHR1 | Q03431 | Potency, µM (series often up to 115 µM), without a hit: top-dose activation, hits mostly activators | HEK293 GP2 PTHR1 cells, GloSensor cAMP luminescence, 1 h | 410,000 compounds, 0.075% hits; also: nearly all actives have a fitted effect of over 55% in size
Target sequence (Q03431 whole entry, looked up): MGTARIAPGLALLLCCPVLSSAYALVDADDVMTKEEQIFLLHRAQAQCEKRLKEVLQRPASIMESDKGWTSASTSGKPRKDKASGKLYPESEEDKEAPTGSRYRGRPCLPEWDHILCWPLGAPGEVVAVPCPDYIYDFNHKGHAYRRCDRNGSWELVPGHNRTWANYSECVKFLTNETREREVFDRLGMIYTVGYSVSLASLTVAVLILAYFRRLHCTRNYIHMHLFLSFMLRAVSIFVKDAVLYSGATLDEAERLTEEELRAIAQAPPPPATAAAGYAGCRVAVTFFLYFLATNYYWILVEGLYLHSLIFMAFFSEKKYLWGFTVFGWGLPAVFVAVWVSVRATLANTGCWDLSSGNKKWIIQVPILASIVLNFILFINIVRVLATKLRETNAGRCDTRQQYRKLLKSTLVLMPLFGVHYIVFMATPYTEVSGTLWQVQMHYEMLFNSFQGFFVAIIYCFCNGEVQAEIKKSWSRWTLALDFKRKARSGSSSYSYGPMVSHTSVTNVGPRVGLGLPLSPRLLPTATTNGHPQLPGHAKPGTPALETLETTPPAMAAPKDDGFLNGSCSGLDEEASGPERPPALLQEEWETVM
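HEK-293-derived GP2 cells expressing PTHR1 and a GloSensor cAMP reporter, 3,000/well, plated overnight, given luciferin plus IBMX (each 0.5 mM as added) for 1 h at 37 °C, then compound for 1 h at 37 °C. Luminescence was read after 15 min at room temperature.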
HEK293 tox – cytotoxic in the GLP-1 receptor inverse agonist counter-screen; Potency, µM (top dose mostly 38.3 µM), for inactives: top-dose activity change, negative = inhibition, actives largely listed as inhibitors; AID 624418; HEK293 cAMP-luciferase reporter cells, luminescence, 24 h; 410,000 compounds, 0.13% hits;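 also: loss of luciferase light is scored as toxicity; % is scaled to controls: 0 for no effect and ±100 for the full control effect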
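Seeding density was 200 cells/uL; after overnight-length (12 h) culture, 23 nL compounds went on for 24 h at 37 °C. Readout used a luciferase detection reagent, luminescence taken after 12 min at room temperature.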
RGS4 inh – human RGS4 inhibition; P49798; Transcreener GDP fluorescence polarization, RGS4-accelerated GTP hydrolysis; Potency, µM (top dose mostly 114 µM), for the others: at the top dose activity change, negative = inhibition, most hits filed as inhibitors; 390,000 compounds, 0.039% hits; AID 504845; also: % is scaled to controls: 0 for no effect and ±100 for the full control effect; nearly all actives have a fitted effect of over 75% in size
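MLSMR compounds (23 nl, pin-transferred) preincubated 10 min at room temperature with a 500nM (2x) first reagent, then RGS4 at 900nM (2x) plus Transcreener GDP mix added; fluorescence polarization (620/688 nm) read before and after 90 min at 30 °C.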
GLP1R inv ag – GLP-1 receptor (human) inverse agonism | P43220 | HEK293 GLP-1R CRE-luciferase, luminescence, 24 h; GLP-1R form is constitutively active | Potency, µM (highest dose often 38.3 µM), inactives show at the top dose activity change, negative = inhibition, usual class: inhibitors | 410,000 compounds, 1.6% hits | AID 624417; also: % is scaled to controls: 0 for no effect and ±100 for the full control effect; nearly all actives have a fitted effect of over 55% in size
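Inverse agonism was detected as reduced cAMP-driven luciferase luminescence after 24 h compound treatment. The cells were HEK293 clones expressing constitutively active human GLP-1R with the reporter. Reporter-only and GPR119 cell lines served as counterscreen controls.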
GLP-1R agonist – agonists of human GLP-1 receptor | HEK293 GLP-1R CRE-luciferase, luminescence, 4-6 h; cells express a hypersensitive GLP-1R form | 380,000 compounds, 0.007% hits | P43220 | Potency, µM (top dose mostly 45.6 µM), inactives show at the top dose activation, most hits filed as activators; also: % of control where 0% means no effect
* marks the source's active call; other numbers are inactive results; i = inactive; ? = inconclusive; nt = no result given; [ ] = dose if it differs, or a comment. Only some compounds are listed: those with a hit (about 1.7% of all), similar ones and a draw of the others. Calls follow the shape of the dose curve; as a rule, active = well fitted curve in the direction sought with a large enough effect; inconclusive = small, poorly fitted or top-dose-only effect, or another doubt; inactive = no such curve, though single readings can be large; an effect the other way counts as inactive or inconclusive. Potency is read from the fitted curve at half-maximal effect.

SMILES | PTHR1 agonist | HEK293 tox | RGS4 inh | GLP1R inv ag | GLP-1R agonist
O=C(CN1C(=O)NC2(CCOc3ccccc32)C1=O)Nc1cccc(Cl)c1 (stereo not given) | i | 5% | 8% | 10µM* | 2%
c1ccc(OCCNc2nc(NCC3CC3)nc3ccsc23)cc1 | -44% | -10% | nt | 8.9µM* | -2%
CCN(CC)CCNC(=O)c1cc2cc(Br)ccc2s1 | -1% | 31% | 10% | 3.2µM* | -3%
CCN(CC)CCCN(Cc1cc2cc(OC)ccc2[nH]c1=O)C(=O)Nc1ccc(F)cc1 | i | -18% | 20% | 4.5µM* | 14%
CCCCC1C(=O)NN(c2ccccc2)C1=O (stereo not given) | i | -15% | -12% | 1.8µM* | 5%
COc1ccccc1CNC(=O)C(C)n1ccc2cc(S(=O)(=O)N3CCCC3)ccc21 (stereo not given) | -43% | 6% | 3% | -21% | nt
CCOC(=O)C1CCCN(C(=O)COc2ccc(C(=O)c3ccccc3)cc2)C1 (stereo not given) | i | -9% | 1% | 1.6µM* | 9%
Clc1cccc(-c2nc(NCCCN3CCOCC3)c3ccccc3n2)c1 | i | -8% | 9% | 10µM* | 3%
CCCC(=NC(C)CC)C1=C(O)CC(c2ccccc2)CC1=O (stereo not given) | -6% | 8% | -31% | 10µM* | 10%
CCOc1ccccc1NC(=O)Cn1cc(C(=O)c2cccc(OC)c2)c(=O)c2ccc(C)nc21 | i | 23% | -24% | 5% | nt
Cc1ccc(CN2CCC(CNC(=O)c3cnn(-c4ccccc4)c3C3CCN(C(=O)OC(C)(C)C)CC3)CC2)cc1 | i | 0% | 17% | 4% | nt
Clc1ccc(-c2nc(NCCCN3CCOCC3)c3ccccc3n2)cc1 | i | ? | -4% | ? | 18%
COC(=O)CNC(c1ccccc1)c1cc(Br)ccc1NC(=O)c1ccccc1 (stereo not given) | i | 12% | -8% | ? | nt
CCC(Nc1ccc(-c2nc(-c3ccccn3)no2)cc1[N+](=O)[O-])c1ccccc1 (stereo not given) | -45% | -6% | 20% | 19% | nt
COc1cc(/C=N/Nc2nc(Nc3ccccc3)nc(N3CCOCC3)n2)ccc1OC(=O)c1ccco1 | -13% | -26% | -14%[11.4 µM] | 4.5µM* | 5%
COc1ccc(-c2nnc(SCC(=O)Nc3ccc(F)cc3)s2)cc1 | i | 0% | -41% | 7% | nt
Cc1ccc(C)c(C(C)NC(=S)NC2CCCCC2)c1 (stereo not given) | -8% | -25% | -8% | 2.8µM* | 1%
O=C(NCc1ccccc1)C(c1ccc(C(F)(F)F)cc1)n1c(=O)c(-c2ccco2)nc2ccccc21 (stereo not given) | -6% | 10% | nt | ? | nt
O=C(Nc1cccc(Cl)c1)c1ccc2c(c1)CCN2S(=O)(=O)c1ccccc1 | -17% | -7% | -11% | 2.5µM* | nt
COc1ccccc1/C=C/C(=O)Oc1cccc2cccnc12 | -37% | ? | 4% | 4.5µM* | 7%
Cc1ccn2c(NC3CCCCC3)c(-c3cccc(SC4CCCCC4)c3)nc2c1 | -46% | -20% | 1% | ? | 4%
CCOC(=O)c1cc(-c2ccccc2C)nn1CC1CC(c2ccc(OC)cc2)=NO1 (stereo not given) | i | 2% | 3% | 11µM* | 26%
CC(C)CCC1(CCNC(C)c2cccs2)CCOC(C)(C)C1 (stereo not given) | i | 0% | -12% | 7.1µM* | 6%
CCOC(=O)C1=CN(Cc2cccc(F)c2)S(=O)(=O)N(C)C1c1ccc2ccccc2c1 (stereo not given) | -10% | -16% | -6% | ? | 2%
c1cncc(-c2nc(NCCCN3CCOCC3)c3c4c(sc3n2)CCC4)c1 | i | 6% | -11% | 11µM* | 22%
SMILES | PTHR1 agonist | HEK293 tox | RGS4 inh | GLP1R inv ag | GLP-1R agonist
CCOc1ccc(NC(=O)Cn2c(C)cc3ccccc3c2=O)cc1 | i | 8% | -21% | 13% | nt
CCOC(=O)c1c(NC(=O)CSc2nnnn2-c2ccccc2)sc2c1CC(C)(C)NC2(C)C | i | ? | 7% | ? | 4%
COc1ccc(C(=O)Nc2oc(-c3ccccc3)c(-c3ccccc3)c2C#N)cc1 | -12%[57.5 µM] | -2% | 2% | ? | -1%
COCCn1c(SCC(=O)NNC(=O)c2ccccc2)nc2ccccc21 | i | 3% | -3% | 14% | 13%
CC1CCN(CCCCOc2ccc([N+](=O)[O-])cc2)CC1 | i | -1% | 2% | -17% | -1%
Cc1cc(NC(=O)CC(CN(C)S(=O)(=O)c2ccccc2)c2ccccc2)no1 (stereo not given) | -83% | -5% | -16% | 10µM* | -7%
COc1cccc(NC(=O)C(=O)NCCc2csc(-c3ccc(C)cc3)n2)c1 | -8% | 1% | -4% | 17% | nt
CCN1CCCC1CNC(=O)c1ccc(Sc2ccccc2Cl)c([N+](=O)[O-])c1 (stereo not given) | i | -28% | -11% | 3.2µM* | 7%
Cc1ncsc1C(=O)N1N=C2/C(=C/c3ccccc3)CCCC2C1c1ccccc1 (stereo not given) | -28% | -13% | 8% | 4µM* | -2%
COc1ccc(C(C(=O)NCc2ccccc2)n2c(=O)c(-c3cc4ccccc4[nH]3)nc3ccccc32)cc1 (stereo not given) | i | i | nt | ? | nt
COc1cccc2c1C(=O)c1c(O)c3c(c(O)c1C2=O)C[C@](O)(C(C)=O)C[C@H]3O[C@@H]1C[C@@H](N)[C@@H](O)[C@@H](C)O1 | -13% | -36% | -28% | 2.8µM* | -12%
COc1cccc(F)c1C(C[N+](=O)[O-])c1c(N)n(C)c(=O)n(C)c1=O (stereo not given) | -12% | ? | -40% | 3.2µM* | -6%
O=C(c1cccs1)c1cn(CCOc2ccc(F)cc2)c2ccccc12 | -1% | 0% | 9% | 11µM* | nt
CC(C)c1ccc(OCC(=O)NC2CCCC2)cc1 | -17% | 4% | 6% | ? | 5%
CCc1ccccc1Nc1nc(-c2cccnc2)cs1 | -40% | -13% | -11% | 11µM* | -6%
CCOC(=O)c1cc(-c2ccccc2)n(-c2cccc(C(=O)Nc3cccc(C(C)=O)c3)c2)c1C | -40% | -26% | 0% | 5.6µM* | nt
O=[N+]([O-])c1ccc(-n2nnnc2-c2ccccc2)c([N+](=O)[O-])c1 | -34% | 10µM* | -2% | ? | -29%
CCCC(=O)OC/C(O)=C(\C#N)c1nc2ccccc2[nH]1 | -8% | 10µM* | -15% | ? | 8%
CC1(C)CC(=O)c2cc(C(=O)NCc3ccco3)c(=O)n(-c3ccccc3)c2C1 | -13%[57.5 µM] | 1% | -38% | -29% | 15%
Cc1oc(-c2ccc(Cl)cc2)nc1CS(=O)CC(=O)NCCCN1CC(C)CC(C)C1 (stereo not given) | i | ? | -14% | 5.6µM* | 8%
COc1cccc(CNC(=O)c2ccc3nc(CCc4ccccc4)oc3c2)c1OC | i | -1% | 11% | ? | nt
